Reference: PubChem BioAssay (EPA / NIEHS)
Inconclusive results are not listed. Calls of active or inactive are those of the source. How the source made its calls, unless noted: active means hit-call score of the fitted dose curve at least 0.9, where 1 is the maximum; inactive means score below 0.9.

How the values were obtained:
[1] = ACEA_ER_80hr: ACEA Biosciences xCELLigence Real-Time Cell Analysis on Estrogen Receptor Agonism for Proliferation (AID 2282667; active means hit-call score of the fitted dose curve at least 0.9, where 1 is the maximum); details: T47D proliferation, impedance (xCELLigence), 80 h
Summary of the method: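 Estrogen-driven proliferation is captured as electrode impedance in T47D cells 80 h after compound addition. Test articles ran at 8 concentrations, 1:4 dilutions from 100 uM final, in two replicate plates.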

[2] = ATG_CRE_CIS: Attagene CIS-FACTORIAL HepG2 Assay for human cAMP Responsive Element (CRE) binding protein 3 (AID 2282926); details: HepG2 CRE cis-reporter, Attagene multiplexed mRNA; actives raise or lower the signal
Summary of the method: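 Liver-derived HepG2, transfected with a CRE-containing reporter panel, exposed 24 h; transcript levels sized and quantified by capillary electrophoresis of labelled amplicons; signal changes either way referenced to vehicle.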

[3] = target: CCAAT/enhancer-binding protein beta (Homo sapiens) (UniProt P17676); test: ATG_C_EBP_CIS: Attagene CIS-FACTORIAL HepG2 Assay for human CCAAT/Enhancer Binding Protein (C/EBP) beta (AID 2282927); details: HepG2 Attagene cis-factorial transcription factor reporter; actives raise or lower the signal
CCAAT/enhancer-binding protein beta (Homo sapiens), sequence (P17676 whole entry, looked up): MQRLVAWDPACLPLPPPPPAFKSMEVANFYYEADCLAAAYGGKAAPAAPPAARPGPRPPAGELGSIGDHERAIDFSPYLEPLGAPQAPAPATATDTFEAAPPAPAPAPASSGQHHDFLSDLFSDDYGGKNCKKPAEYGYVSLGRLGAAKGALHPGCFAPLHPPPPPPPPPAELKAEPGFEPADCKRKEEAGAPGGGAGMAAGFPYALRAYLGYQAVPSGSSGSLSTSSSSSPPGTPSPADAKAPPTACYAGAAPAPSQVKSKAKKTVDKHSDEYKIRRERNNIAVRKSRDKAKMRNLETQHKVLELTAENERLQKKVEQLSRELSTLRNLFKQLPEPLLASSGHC
Summary of the method: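 Changes in reporter mRNA, rather than exogenous chimeric receptor activity, reflect native C/EBP signalling in transfected HepG2 cells dosed for 24 h; transcripts are detected by RT-PCR and capillary electrophoresis.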

[4] = ATG_CMV_CIS: Attagene CIS-FACTORIAL HepG2 Assay for human CMV (Internal Marker) (AID 2282928); details: HepG2 CMV promoter reporter, transcription factor profiling; actives raise or lower the signal;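 further: endpoint acts as a background internal control marker rather than a target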
Summary of the method: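 Readout: fluorescent reporter cDNA fragments separated by capillary electrophoresis after RT-PCR and HpaI cut. Cells: HepG2 carrying transfected cis-promoter reporter constructs, dosed 24 h. Endpoint serves as background internal-marker control, fit bidirectionally versus DMSO.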

[5] = ATG_DR4_LXR_CIS: Attagene CIS-FACTORIAL HepG2 Assay for human Liver X Receptor (LXR), DR4 submotif (AID 2282929); details: HepG2 Attagene DR4 cis-reporter, mRNA transcription; actives raise or lower the signal
Summary of the method: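 Fluorescence intensity of labelled reporter cDNA fragments, separated by capillary electrophoresis, gives the signal. HepG2 cells bearing cis-regulated reporter constructs were treated 24 h; activity fitted bidirectionally relative to DMSO negative control.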

[6] = target: Aryl hydrocarbon receptor (Homo sapiens) (UniProt P35869); test: ATG_Ahr_CIS: Attagene CIS-FACTORIAL HepG2 Assay for human Aryl Hydrocarbon Receptor (Ahr) (AID 2282930); details: HepG2 AhR cis-factorial reporter transcription; actives raise or lower the signal
Aryl hydrocarbon receptor (Homo sapiens), sequence (P35869 whole entry, looked up): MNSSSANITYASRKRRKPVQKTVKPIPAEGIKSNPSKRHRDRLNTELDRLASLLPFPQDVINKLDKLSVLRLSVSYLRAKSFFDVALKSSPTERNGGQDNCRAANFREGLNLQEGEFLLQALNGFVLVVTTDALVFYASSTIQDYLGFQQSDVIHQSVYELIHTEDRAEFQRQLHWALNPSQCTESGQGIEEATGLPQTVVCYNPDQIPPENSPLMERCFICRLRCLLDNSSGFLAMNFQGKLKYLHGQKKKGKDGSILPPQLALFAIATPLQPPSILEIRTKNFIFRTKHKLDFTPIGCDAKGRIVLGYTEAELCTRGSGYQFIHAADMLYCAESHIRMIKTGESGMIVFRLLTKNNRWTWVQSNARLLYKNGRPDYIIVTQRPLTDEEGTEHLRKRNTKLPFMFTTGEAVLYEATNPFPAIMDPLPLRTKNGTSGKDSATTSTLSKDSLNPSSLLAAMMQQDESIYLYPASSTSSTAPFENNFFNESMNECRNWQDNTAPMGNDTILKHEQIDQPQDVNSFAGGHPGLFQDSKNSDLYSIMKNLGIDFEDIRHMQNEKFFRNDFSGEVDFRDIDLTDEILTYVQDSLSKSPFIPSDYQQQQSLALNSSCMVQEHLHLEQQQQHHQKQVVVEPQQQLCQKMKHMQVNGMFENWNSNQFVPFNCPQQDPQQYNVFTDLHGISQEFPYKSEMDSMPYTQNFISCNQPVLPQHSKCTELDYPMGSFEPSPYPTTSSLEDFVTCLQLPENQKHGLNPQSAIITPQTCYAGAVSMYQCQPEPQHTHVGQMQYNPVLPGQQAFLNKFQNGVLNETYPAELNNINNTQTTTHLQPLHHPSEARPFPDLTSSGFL
Summary of the method: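 HepG2, transient MRTU (cis) transfection, 24 h exposure. RNA → cDNA → PCR → 6-FAM primer extension → HpaI 2 h 37 C → CE. Fit: bidirectional, DMSO baseline.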

[7] = ATG_AP_1_CIS: Attagene CIS-FACTORIAL HepG2 Assay for human Activator Protein 1 (AP-1) (AID 2282931); details: HepG2 Attagene cis-factorial AP-1 reporter mRNA; actives raise or lower the signal
Summary of the method: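 Multiplexed HepG2 reporter assay, 24 h dosing. mRNA induction detected by RT-PCR plus capillary electrophoresis. Activity fitted in both directions against DMSO.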

[8] = ATG_AP_2_CIS: Attagene CIS-FACTORIAL HepG2 Assay for human Activator Protein 2 (AP-2) (AID 2282932); details: HepG2 AP-2 cis-reporter, Attagene transcription factor profiling; actives raise or lower the signal
Summary of the method: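 Transiently transfected HepG2 cells are exposed to chemical for 24 h. Reporter transcripts are then measured as fluorescence following RT-PCR and capillary separation, and gain- or loss-of-signal is fitted relative to DMSO.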

[9] = ATG_BRE_CIS: Attagene CIS-FACTORIAL HepG2 Assay for human Bone Morphogenetic Protein (BMP) Response Element (BRE) (AID 2282933); details: HepG2 BMP response element reporter, Attagene transcription factor profiling; actives raise or lower the signal
Summary of the method: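 After a 24 h chemical treatment, transiently transfected HepG2 cells were lysed for RNA; reporter transcripts were quantified by fluorescent RT-PCR and capillary electrophoresis, normalised to DMSO.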

[10] = target: Retinoic acid receptor alpha (Homo sapiens) (UniProt P10276); test: ATG_DR5_RAR_CIS: Attagene CIS-FACTORIAL HepG2 Assay for human Retinoic Acid Receptor Alpha (RARE), DR5 submotif (AID 2282934); details: HepG2 Attagene cis-factorial RARE DR5 reporter, mRNA; actives raise or lower the signal;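 on AC50: reporter responds to endogenous RAR alpha beta and gamma in HepG2 not RARA alone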
Retinoic acid receptor alpha (Homo sapiens), sequence (P10276 whole entry, looked up): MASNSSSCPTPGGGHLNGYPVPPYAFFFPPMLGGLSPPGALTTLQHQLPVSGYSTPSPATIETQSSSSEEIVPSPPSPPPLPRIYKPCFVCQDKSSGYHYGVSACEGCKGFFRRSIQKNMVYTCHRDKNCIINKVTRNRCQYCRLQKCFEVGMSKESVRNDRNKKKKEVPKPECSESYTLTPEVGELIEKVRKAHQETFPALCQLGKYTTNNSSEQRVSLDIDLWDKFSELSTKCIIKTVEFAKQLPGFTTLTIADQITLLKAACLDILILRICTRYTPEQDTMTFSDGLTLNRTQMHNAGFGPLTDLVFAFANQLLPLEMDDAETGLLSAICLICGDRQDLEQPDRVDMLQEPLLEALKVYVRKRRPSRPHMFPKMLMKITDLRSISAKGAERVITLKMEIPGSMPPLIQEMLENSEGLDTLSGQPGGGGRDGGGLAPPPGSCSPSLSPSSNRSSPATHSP
Summary of the method: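 HepG2, transient cis-reporter transfection, 24 h exposure. mRNA readout: RT-PCR, FAM label, HpaI cut, capillary electrophoresis. DMSO baseline, gain/loss fitting.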

SMILES	AC50 [1]	outcome [2]	outcome [3]	outcome [4]	AC50 [5]	outcome [6]	AC50 [7]	outcome [8]	AC50 [9]	outcome [10]	outcome [1]	outcome [5]	outcome [7]	outcome [9]	AC50 [10]	AC50 [6]	AC50 [4]	AC50 [8]	AC50 [2]
C=CC(=O)OCCC(F)(F)C(F)(F)C(F)(F)C(F)(F)F	17.1 µM (active)	inactive	inactive	inactive	94 µM (active)	inactive	213 µM (active)	inactive	101 µM (active)	inactive									
NC(=O)C(F)(F)C(F)(F)C(F)(F)C(F)(F)C(F)(F)C(F)(F)C(F)(F)F		inactive	inactive	inactive		inactive		inactive		inactive	inactive	inactive	inactive	inactive					
CC(C)CCCC(C)CCO (stereo not drawn)		inactive	inactive	inactive		inactive		inactive		inactive	inactive	inactive	inactive	inactive					
CCCCCCCC/C=C\CCCCCCCC(=O)OCC(O)CO (stereo not drawn)		inactive	inactive	inactive		inactive	100 µM (active)	inactive			inactive	inactive		inactive	20.5 µM (active)				
N#Cc1ccccc1O		inactive	inactive	inactive				inactive		inactive	inactive	inactive	inactive	inactive		10.8 µM (active)			
FC(F)(F)C(F)(F)C(F)(F)C(F)(F)C(F)(F)C(F)(F)CC[Si](Cl)(Cl)Cl		inactive	inactive	inactive		inactive		inactive		inactive	inactive	inactive	inactive	inactive					
COc1ccccc1C=O		inactive	inactive	inactive		inactive		inactive		inactive	inactive	inactive	inactive	inactive					
CSc1ccc(Cl)cc1		inactive	inactive	inactive		inactive		inactive		inactive	inactive	inactive	inactive	inactive					
C=CC(=O)OCC(F)(F)C(F)(F)C(F)(F)COC(=O)C=C		inactive	inactive		31.7 µM (active)	inactive		inactive		inactive	inactive		inactive	inactive			31.6 µM (active)		
NCC(F)(F)C(F)(F)C(F)(F)C(F)(F)C(F)(F)C(F)(F)C(F)(F)C(F)(F)F		inactive	inactive	inactive		inactive		inactive		inactive	inactive	inactive	inactive	inactive					
CCCCCCCCCCCC(=O)Cl		inactive	inactive	inactive	163 µM (active)	inactive	82.8 µM (active)	inactive			inactive			inactive	65.6 µM (active)				
O=C(c1ccccc1)c1ccc(O)cc1O	1.88 µM (active)	inactive	inactive			inactive		inactive		inactive		inactive	inactive	inactive			123 µM (active)		
OCC1CCCO1 (stereo not drawn)		inactive	inactive	inactive		inactive		inactive		inactive	inactive	inactive	inactive	inactive					
CCCC(=O)OCC(COC(=O)CCC)OC(=O)CCC		inactive	inactive			inactive		inactive	57.5 µM (active)		inactive	inactive	inactive		37.5 µM (active)		69.3 µM (active)		
O=C(O)C(F)(F)C(F)(F)C(F)(F)OC(F)(C(F)(F)F)C(F)(F)F		inactive	inactive	inactive	238 µM (active)	inactive		inactive		inactive	inactive		inactive	inactive					
C=CCOC(=O)CC(C)C		inactive	inactive	inactive		inactive		inactive		inactive	inactive	inactive	inactive	inactive					
Nc1c(Br)cc([N+](=O)[O-])cc1Br		inactive	inactive	inactive		inactive		inactive		inactive	inactive	inactive	inactive	inactive					
CCCCCCCCCCCCCCCCC	10.5 µM (active)	inactive	inactive	inactive		inactive		inactive		inactive		inactive	inactive	inactive					
C=CC(=O)OCC(F)(F)C(F)(F)C(F)(F)C(F)(F)C(F)(F)C(F)(F)C(F)(F)C(F)F		inactive	inactive	inactive	232 µM (active)	inactive		inactive			inactive		inactive	inactive	36.9 µM (active)				
Brc1ccccn1		inactive	inactive	inactive		inactive		inactive		inactive	inactive	inactive	inactive	inactive					
O=C(O)C(F)(F)C(F)(F)C(F)(F)C(=O)O		inactive	inactive	inactive		inactive		inactive		inactive	inactive	inactive	inactive	inactive					
CC(C)C(=O)OCc1ccccc1		inactive	inactive	inactive		inactive		inactive		inactive	inactive	inactive	inactive	inactive					
NCC(F)(F)C(F)(F)C(F)(F)C(F)(F)C(F)(F)C(F)(F)F		inactive	inactive	inactive		inactive		inactive		inactive	inactive	inactive	inactive	inactive					

SMILES	AC50 [1]	outcome [2]	outcome [3]	outcome [4]	AC50 [5]	outcome [6]	AC50 [7]	outcome [8]	AC50 [9]	outcome [10]	outcome [1]	outcome [5]	outcome [7]	outcome [9]	AC50 [10]	AC50 [6]	AC50 [4]	AC50 [8]	AC50 [2]
Cc1cnccn1		inactive	inactive	inactive				inactive		inactive	inactive	inactive	inactive	inactive		0.0965 µM (active)			
O=S(=O)(Cl)C(F)(F)C(F)(F)C(F)(F)C(F)(F)C(F)(F)C(F)(F)C(F)(F)C(F)(F)F		inactive	inactive	inactive		inactive	57.3 µM (active)	inactive		inactive	inactive	inactive		inactive					
Oc1ccc(C2(c3ccc(O)c(C4CCCCC4)c3)CCCCC2)cc1C1CCCCC1		inactive	inactive		2.73 µM (active)	inactive	33.4 µM (active)	inactive			inactive			inactive	8.25 µM (active)		8.9 µM (active)		
CCN(CC)c1ccc(C=O)c(O)c1		inactive	inactive	inactive	67.2 µM (active)	inactive		inactive		inactive	inactive		inactive	inactive					
CSc1ccc(O)cc1C		inactive	inactive	inactive		inactive		inactive		inactive	inactive	inactive	inactive	inactive					
CCOCN(C(=O)CS(=O)(=O)O)c1c(C)cccc1CC		inactive	inactive	inactive		inactive		inactive		inactive	inactive	inactive	inactive	inactive					
CC(=O)c1ccccc1N		inactive	inactive	inactive		inactive		inactive		inactive	inactive	inactive	inactive	inactive					
O=C(O)C(F)(F)C(F)(F)C(F)(F)OC(F)(F)F		inactive	inactive	inactive		inactive		inactive		inactive	inactive	inactive	inactive	inactive					
CCCCCCCCCCCCC[N+](C)(C)Cc1ccccc1		inactive	inactive	inactive		inactive		inactive	5.63 µM (active)	inactive	inactive	inactive	inactive						
COCCOCCC[Si](C)(O[Si](C)(C)C)O[Si](C)(C)C	0.437 µM (active)	inactive	inactive	inactive	54.1 µM (active)	inactive	1.53 µM (active)		9.13 µM (active)						8.84 µM (active)			60.1 µM (active)	
OCC(F)(F)C(F)(F)C(F)(F)C(F)(F)C(F)(F)C(F)(F)C(F)(F)C(F)(F)CO	0.188 µM (active)	inactive	inactive	inactive		inactive		inactive		inactive		inactive	inactive	inactive					
C[Si](C)O[Si](C)C		inactive	inactive	inactive		inactive		inactive		inactive	inactive	inactive	inactive	inactive					
OCCC(O)CO (stereo not drawn)		inactive	inactive	inactive		inactive		inactive		inactive	inactive	inactive	inactive	inactive					
CCCCCCCC/C=C\CCCCCCCC(=O)N(C)CC(=O)O		inactive	inactive	inactive		inactive		inactive		inactive	inactive	inactive	inactive	inactive					
O=C(Cl)C(F)(F)C(F)(F)C(F)(F)C(F)(F)C(F)(F)C(F)(F)C(F)(F)F	19.7 µM (active)	inactive	inactive				66.7 µM (active)	inactive		inactive		inactive		inactive			63.3 µM (active)		
O=S(=O)(OCC(F)(F)F)C(F)(F)C(F)(F)C(F)(F)C(F)(F)F		inactive			104 µM (active)	inactive	48.1 µM (active)	inactive	58.2 µM (active)		inactive				17.6 µM (active)		42.3 µM (active)		
Cc1ccc(S(=O)(=O)C(I)I)cc1				inactive			51.7 µM (active)				inactive	inactive		inactive	8.88 µM (active)	27.5 µM (active)		13.1 µM (active)	8.93 µM (active)
O=C(O)C(F)(F)OC(F)(F)C(F)(F)OC(F)(F)C(F)(F)OC(F)(F)F	13.2 µM (active)	inactive				inactive	66.5 µM (active)	inactive		inactive		inactive		inactive			66.5 µM (active)		
O=S(=O)(O)CCC(F)(F)C(F)(F)C(F)(F)C(F)(F)F		inactive		inactive		inactive		inactive		inactive	inactive	inactive	inactive	inactive					
O=C1C=CC(=O)N1c1ccccc1		inactive	inactive	inactive		inactive		inactive		inactive	inactive	inactive	inactive	inactive					
Cc1ccc(O)cn1		inactive		inactive		inactive		inactive		inactive	inactive	inactive	inactive	inactive					
O=C=NCc1cccc(CN=C=O)c1		inactive		inactive		inactive		inactive		inactive	inactive	inactive	inactive	inactive					
